According to the supplement of paper PMC6411743:
± gives the standard deviation of the averaged measurements. Of roughly 6,500 targets only a part is listed; those with the largest changes were picked by preference.

Compound: Nc1ncnc2c1ncn2[C@@H]1O[C@H](COP(=O)(O)OP(=O)(O)OP(=O)(O)O)[C@@H](O)[C@H]1O [adenosine triphosphate]
Test: NP40-soluble protein abundance relative to vehicle (solubility fold change) (ratio); higher = more soluble protein in presence of ATP
Method in brief: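 Jurkat crude lysate (Dounce-homogenised) was treated with eight concentrations from 0.1 to 10 mM for 10 min at room temperature, then 3 min at 37 °C. It was solubilised with 0.8% NP40 and benzonase (60 min, 4 °C) and ultracentrifuged, and the supernatant was TMT-labelled for LC-MS/MS. Intensities were vsn-normalised, and the value is the fold change against the NP40-processed vehicle per replicate, from three independent experiments.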

UniProt Q01415, sequence (Q01415 whole entry): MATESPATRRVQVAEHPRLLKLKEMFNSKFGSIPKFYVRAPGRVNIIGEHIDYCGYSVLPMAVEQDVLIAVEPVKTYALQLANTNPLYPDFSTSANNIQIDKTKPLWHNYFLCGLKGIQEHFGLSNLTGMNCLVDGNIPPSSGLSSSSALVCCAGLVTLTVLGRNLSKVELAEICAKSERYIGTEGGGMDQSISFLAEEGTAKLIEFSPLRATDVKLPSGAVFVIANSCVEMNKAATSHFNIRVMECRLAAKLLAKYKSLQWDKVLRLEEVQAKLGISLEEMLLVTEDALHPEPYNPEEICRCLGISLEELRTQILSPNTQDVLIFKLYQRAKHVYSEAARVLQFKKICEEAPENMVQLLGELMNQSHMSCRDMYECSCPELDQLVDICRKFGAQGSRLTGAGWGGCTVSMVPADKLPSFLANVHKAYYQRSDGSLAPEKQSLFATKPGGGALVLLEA
UniProt P60228, sequence (P60228 whole entry): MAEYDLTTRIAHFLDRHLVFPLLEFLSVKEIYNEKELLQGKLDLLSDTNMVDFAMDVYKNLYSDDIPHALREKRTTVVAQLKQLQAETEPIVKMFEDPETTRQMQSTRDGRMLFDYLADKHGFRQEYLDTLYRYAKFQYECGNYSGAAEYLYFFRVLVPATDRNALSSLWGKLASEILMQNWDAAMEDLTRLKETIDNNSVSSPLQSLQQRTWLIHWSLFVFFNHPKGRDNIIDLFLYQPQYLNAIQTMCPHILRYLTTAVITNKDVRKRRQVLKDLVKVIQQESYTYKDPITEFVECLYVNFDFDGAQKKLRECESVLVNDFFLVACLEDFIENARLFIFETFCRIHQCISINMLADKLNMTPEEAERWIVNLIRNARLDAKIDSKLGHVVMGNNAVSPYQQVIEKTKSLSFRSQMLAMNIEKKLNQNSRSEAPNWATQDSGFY
UniProt P49643, sequence (P49643 whole entry): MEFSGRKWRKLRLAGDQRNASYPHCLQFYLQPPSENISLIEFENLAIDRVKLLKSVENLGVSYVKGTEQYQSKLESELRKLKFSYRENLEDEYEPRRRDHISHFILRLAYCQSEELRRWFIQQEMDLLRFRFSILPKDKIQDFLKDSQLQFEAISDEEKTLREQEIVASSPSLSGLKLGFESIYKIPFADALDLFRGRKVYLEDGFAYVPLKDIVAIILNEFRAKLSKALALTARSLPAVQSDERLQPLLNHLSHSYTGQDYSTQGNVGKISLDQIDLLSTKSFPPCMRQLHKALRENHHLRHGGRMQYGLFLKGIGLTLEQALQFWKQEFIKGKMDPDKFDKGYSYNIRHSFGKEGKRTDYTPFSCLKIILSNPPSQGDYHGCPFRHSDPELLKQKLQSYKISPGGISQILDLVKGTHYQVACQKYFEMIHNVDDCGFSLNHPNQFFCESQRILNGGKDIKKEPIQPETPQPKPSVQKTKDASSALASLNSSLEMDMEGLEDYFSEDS
UniProt Q01543, sequence (Q01543 whole entry): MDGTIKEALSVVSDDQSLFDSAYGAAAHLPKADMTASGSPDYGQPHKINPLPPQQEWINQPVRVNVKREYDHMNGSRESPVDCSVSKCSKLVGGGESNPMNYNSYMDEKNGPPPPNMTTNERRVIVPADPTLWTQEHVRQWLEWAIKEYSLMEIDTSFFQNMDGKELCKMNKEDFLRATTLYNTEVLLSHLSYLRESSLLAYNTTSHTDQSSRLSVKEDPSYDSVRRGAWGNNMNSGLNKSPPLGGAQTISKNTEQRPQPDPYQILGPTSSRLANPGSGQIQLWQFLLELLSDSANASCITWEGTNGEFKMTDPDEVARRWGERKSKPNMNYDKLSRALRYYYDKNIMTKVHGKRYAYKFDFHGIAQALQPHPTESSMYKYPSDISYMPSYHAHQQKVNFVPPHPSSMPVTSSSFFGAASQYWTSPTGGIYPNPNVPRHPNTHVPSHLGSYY
UniProt P18846, sequence (P18846 whole entry): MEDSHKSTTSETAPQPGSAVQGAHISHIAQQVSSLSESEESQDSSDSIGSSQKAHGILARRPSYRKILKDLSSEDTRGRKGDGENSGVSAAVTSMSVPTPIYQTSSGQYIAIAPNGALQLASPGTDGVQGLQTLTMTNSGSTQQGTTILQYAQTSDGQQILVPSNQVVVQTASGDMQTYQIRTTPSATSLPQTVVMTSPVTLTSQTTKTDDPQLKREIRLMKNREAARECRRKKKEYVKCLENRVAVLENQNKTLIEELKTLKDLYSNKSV
UniProt P61204, sequence (P61204 whole entry): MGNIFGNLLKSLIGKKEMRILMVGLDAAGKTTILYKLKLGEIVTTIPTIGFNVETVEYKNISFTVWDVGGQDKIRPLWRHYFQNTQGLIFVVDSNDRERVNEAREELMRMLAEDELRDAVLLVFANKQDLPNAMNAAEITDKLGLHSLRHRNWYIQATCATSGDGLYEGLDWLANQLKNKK
UniProt O75531, sequence (O75531 whole entry): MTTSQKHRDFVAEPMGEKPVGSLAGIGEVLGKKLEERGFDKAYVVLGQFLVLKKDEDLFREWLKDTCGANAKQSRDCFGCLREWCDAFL
UniProt P20933, sequence (P20933 whole entry): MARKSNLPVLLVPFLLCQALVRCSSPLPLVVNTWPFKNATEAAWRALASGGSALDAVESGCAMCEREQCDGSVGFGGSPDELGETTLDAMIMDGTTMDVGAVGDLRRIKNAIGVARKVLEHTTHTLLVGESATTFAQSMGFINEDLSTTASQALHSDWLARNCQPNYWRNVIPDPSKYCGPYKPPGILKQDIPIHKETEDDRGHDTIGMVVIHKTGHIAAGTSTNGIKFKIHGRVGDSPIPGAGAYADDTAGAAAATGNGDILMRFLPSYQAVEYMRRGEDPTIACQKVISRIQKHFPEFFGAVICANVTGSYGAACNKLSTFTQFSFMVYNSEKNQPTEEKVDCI
UniProt P55769, sequence (P55769 whole entry): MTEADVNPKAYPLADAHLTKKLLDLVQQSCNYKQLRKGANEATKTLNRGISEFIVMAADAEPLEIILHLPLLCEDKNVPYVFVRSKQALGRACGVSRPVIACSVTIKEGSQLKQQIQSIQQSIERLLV
UniProt P38935, sequence (P38935 whole entry): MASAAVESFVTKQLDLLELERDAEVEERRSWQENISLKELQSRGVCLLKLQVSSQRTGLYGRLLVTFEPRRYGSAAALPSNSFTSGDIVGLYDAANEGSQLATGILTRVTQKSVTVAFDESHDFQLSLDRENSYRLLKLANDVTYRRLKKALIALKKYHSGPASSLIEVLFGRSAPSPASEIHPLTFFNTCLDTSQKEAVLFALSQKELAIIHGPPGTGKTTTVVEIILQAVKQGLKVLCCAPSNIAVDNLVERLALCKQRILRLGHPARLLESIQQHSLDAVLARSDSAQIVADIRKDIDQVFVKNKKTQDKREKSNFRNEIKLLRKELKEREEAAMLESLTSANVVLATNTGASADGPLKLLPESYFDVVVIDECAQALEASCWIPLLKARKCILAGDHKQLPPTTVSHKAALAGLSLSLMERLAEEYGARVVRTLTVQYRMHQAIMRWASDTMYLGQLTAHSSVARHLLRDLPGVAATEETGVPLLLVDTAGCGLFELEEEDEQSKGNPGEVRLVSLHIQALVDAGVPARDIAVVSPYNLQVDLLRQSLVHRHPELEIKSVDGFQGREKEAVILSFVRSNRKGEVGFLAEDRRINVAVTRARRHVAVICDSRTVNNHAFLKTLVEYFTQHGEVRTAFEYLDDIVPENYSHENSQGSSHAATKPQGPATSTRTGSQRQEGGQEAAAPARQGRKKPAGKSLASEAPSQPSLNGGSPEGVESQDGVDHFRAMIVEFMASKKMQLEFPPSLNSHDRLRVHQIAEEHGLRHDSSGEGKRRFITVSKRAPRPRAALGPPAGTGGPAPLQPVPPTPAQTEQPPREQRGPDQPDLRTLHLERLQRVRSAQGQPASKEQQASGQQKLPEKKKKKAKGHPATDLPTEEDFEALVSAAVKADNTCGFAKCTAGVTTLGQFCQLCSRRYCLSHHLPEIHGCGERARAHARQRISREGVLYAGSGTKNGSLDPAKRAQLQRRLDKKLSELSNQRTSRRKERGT
UniProt P23025, sequence (P23025 whole entry): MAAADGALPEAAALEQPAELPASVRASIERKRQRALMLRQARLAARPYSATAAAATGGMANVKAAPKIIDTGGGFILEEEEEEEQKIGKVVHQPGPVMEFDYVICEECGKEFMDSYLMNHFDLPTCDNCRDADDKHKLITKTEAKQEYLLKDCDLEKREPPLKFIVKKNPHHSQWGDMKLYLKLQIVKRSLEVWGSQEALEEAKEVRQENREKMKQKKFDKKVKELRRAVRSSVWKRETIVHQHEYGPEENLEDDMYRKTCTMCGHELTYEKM
UniProt P49748, sequence (P49748 whole entry): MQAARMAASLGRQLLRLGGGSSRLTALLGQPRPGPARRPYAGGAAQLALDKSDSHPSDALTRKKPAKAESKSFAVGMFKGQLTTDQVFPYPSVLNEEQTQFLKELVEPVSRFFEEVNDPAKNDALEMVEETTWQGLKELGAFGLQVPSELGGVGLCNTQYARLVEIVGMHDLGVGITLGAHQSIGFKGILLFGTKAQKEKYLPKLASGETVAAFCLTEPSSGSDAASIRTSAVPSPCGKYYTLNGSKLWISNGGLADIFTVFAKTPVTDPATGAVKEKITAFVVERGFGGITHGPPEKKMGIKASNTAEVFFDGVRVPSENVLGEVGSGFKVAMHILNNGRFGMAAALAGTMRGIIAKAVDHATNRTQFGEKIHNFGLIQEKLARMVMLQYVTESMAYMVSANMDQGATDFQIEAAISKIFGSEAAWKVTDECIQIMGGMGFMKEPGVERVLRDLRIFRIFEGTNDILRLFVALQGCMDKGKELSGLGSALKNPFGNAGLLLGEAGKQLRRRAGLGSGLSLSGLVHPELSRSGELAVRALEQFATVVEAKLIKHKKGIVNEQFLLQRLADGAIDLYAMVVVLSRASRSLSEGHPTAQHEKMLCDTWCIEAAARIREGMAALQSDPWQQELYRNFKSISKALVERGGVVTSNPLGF

Target	NP40-soluble protein abundance (concentration: 1mM)	NP40-soluble protein abundance (concentration: 2mM)	NP40-soluble protein abundance (concentration: 4mM)	NP40-soluble protein abundance (concentration: 6mM)	NP40-soluble protein abundance (concentration: 8mM)	NP40-soluble protein abundance (concentration: 10mM)
CDKN2D (UniProt P55273)	0.959 ± 0.065	0.928 ± 0.036	0.953 ± 0.046	0.953 ± 0.019	0.951 ± 0.024	0.872 ± 0.045
PRPF6 (UniProt O94906)	1.31 ± 0.017	1.5 ± 0.12	1.79 ± 0.13	1.97 ± 0.2	2.18 ± 0.15	2.36 ± 0.21
UniProt P51114|P51114-2	1.644 ± 0.0088	1.79 ± 0.041	2.03 ± 0.048	2.17 ± 0.11	2.32 ± 0.039	2.4 ± 0.045
UniProt P08621|P08621-2	1.33 ± 0.049	1.42 ± 0.083	1.59 ± 0.078	1.74 ± 0.096	1.88 ± 0.077	1.97 ± 0.14
HMGN2 (UniProt P05204)	1.06 ± 0.36	1.27 ± 0.42	1.29 ± 0.44	1.67 ± 0.9	1.55 ± 0.41	2.08 ± 1.5
PFN1 (UniProt P07737)	0.941 ± 0.059	0.934 ± 0.049	0.918 ± 0.027	0.92 ± 0.059	0.891 ± 0.015	0.911 ± 0.034
BANF1 (UniProt O75531)	5.83 ± 1.6	5.36 ± 0.56	5.89 ± 1.4	6.26 ± 1.4	5.6 ± 0.81	5.02 ± 1.8
UniProt Q01543|Q01543-3|Q01543-2	0.989 ± 0.05	0.997 ± 0.013	0.996 ± 0.032	1.01 ± 0.048	0.969 ± 0.033	0.9608 ± 0.0033
ARF3 (UniProt P61204)	1.05 ± 0.21	1.01 ± 0.17	1.04 ± 0.13	0.961 ± 0.23	1.05 ± 0.073	0.996 ± 0.08
AGA (UniProt P20933)	0.925 ± 0.059	0.964 ± 0.07	0.978 ± 0.079	0.94 ± 0.081	0.914 ± 0.064	0.876 ± 0.071
C1QBP (UniProt Q07021)	1.15 ± 0.48	0.69 ± 0.36	1.21 ± 0.26	0.585 ± 0.18	1.19 ± 0.24	0.587 ± 0.2
UniProt P28908|P28908-3	0.986 ± 0.073	0.999 ± 0.0037	1.08 ± 0.13	0.992 ± 0.073	0.951 ± 0.041	0.964 ± 0.026
UniProt P55769	1.03 ± 0.15	1.06 ± 0.11	1.13 ± 0.13	1.23 ± 0.11	1.28 ± 0.049	1.33 ± 0.24
PSMC2 (UniProt P35998)	0.9515 ± 0.0057	0.914 ± 0.029	0.882 ± 0.016	0.908 ± 0.1	0.899 ± 0.053	0.894 ± 0.047
GCSH (UniProt P23434)	0.985 ± 0.048	0.971 ± 0.024	0.986 ± 0.051	1.03 ± 0.05	0.915 ± 0.051	0.927 ± 0.092
UniProt P49903|P49903-2	1 ± 0.039	0.992 ± 0.02	0.962 ± 0.049	0.979 ± 0.068	0.966 ± 0.052	0.96 ± 0.042
UniProt P62854	0.92 ± 0.095	0.912 ± 0.11	0.911 ± 0.18	0.809 ± 0.13	0.745 ± 0.099	0.843 ± 0.13
CTCF (UniProt P49711)	1.02 ± 0.027	0.993 ± 0.036	0.972 ± 0.034	0.895 ± 0.046	0.927 ± 0.032	0.894 ± 0.027

Target	NP40-soluble protein abundance (concentration: 1mM)	NP40-soluble protein abundance (concentration: 2mM)	NP40-soluble protein abundance (concentration: 4mM)	NP40-soluble protein abundance (concentration: 6mM)	NP40-soluble protein abundance (concentration: 8mM)	NP40-soluble protein abundance (concentration: 10mM)
RBM34 (UniProt P42696)	1.16 ± 0.026	1.21 ± 0.059	1.4 ± 0.097	1.57 ± 0.1	1.7 ± 0.18	1.85 ± 0.21
UniProt P18583|P18583-5|P18583-7|P18583-9	1.28 ± 0.057	1.3 ± 0.075	1.36 ± 0.099	1.49 ± 0.14	1.45 ± 0.095	1.55 ± 0.13
P0DN76|Q01081|Q01081-2 (UniProt Q01081+P0DN76)	2.11 ± 0.23	2.14 ± 0.2	2.22 ± 0.17	2.36 ± 0.16	2.27 ± 0.11	2.24 ± 0.17
XPA (UniProt P23025)	0.975 ± 0.021	0.979 ± 0.033	0.965 ± 0.054	1.02 ± 0.027	0.954 ± 0.1	0.968 ± 0.05
GALK2 (UniProt Q01415)	0.938 ± 0.068	0.975 ± 0.073	0.985 ± 0.012	0.86 ± 0.12	0.956 ± 0.066	0.968 ± 0.037
UniProt P59190	1.18 ± 0.054	2.37 ± 1.5	1.25 ± 0.21	1.16 ± 0.23	1.22 ± 0.2	1.18 ± 0.15
UniProt P08134|Q5JR08	0.974 ± 0.053	0.998 ± 0.031	0.975 ± 0.024	1 ± 0.05	0.957 ± 0.067	0.971 ± 0.027
AKR1A1 (UniProt P14550)	0.989 ± 0.046	0.979 ± 0.047	0.956 ± 0.048	0.959 ± 0.086	0.986 ± 0.059	0.944 ± 0.05
ATF1 (UniProt P18846)	0.986 ± 0.2	0.951 ± 0.033	1.02 ± 0.14	0.999 ± 0.054	0.97 ± 0.074	0.917 ± 0.068
CCNA2 (UniProt P20248)	0.998 ± 0.059	0.977 ± 0.027	0.993 ± 0.017	1.03 ± 0.046	0.9881 ± 0.0022	0.995 ± 0.05
UniProt P11388|P11388-2|P11388-3|P11388-4	1.31 ± 0.066	1.41 ± 0.062	1.64 ± 0.06	1.76 ± 0.074	1.99 ± 0.11	2.03 ± 0.14
SNRPA (UniProt P09012)	1.01 ± 0.067	0.989 ± 0.09	0.973 ± 0.093	0.984 ± 0.1	0.992 ± 0.032	0.97 ± 0.006
UniProt P60228	0.999 ± 0.024	0.999 ± 0.051	1.08 ± 0.035	1.23 ± 0.063	1.34 ± 0.073	1.49 ± 0.12
IGHMBP2 (UniProt P38935)	1.41 ± 0.11	1.59 ± 0.088	1.84 ± 0.09	2.01 ± 0.13	2.19 ± 0.2	2.4 ± 0.14
UniProt P49748|P49748-3	0.997 ± 0.081	0.989 ± 0.064	0.983 ± 0.027	0.934 ± 0.083	0.986 ± 0.015	0.973 ± 0.045
PRIM2 (UniProt P49643)	1.03 ± 0.057	1.02 ± 0.025	1.02 ± 0.032	1 ± 0.034	1.02 ± 0.028	1.03 ± 0.047
UniProt P21675|P21675-12|P21675-2|P21675-3|P21675-4|P21675-5|P21675-6|P21675-7|P21675-9	1.11 ± 0.067	1.11 ± 0.048	1.11 ± 0.066	1.15 ± 0.14	1.2 ± 0.079	1.19 ± 0.091
